According to PubChem BioAssay AID1159580 (chemical genetic matrix, 2015):
Screen size: about 5,500 compounds; about 2,000 (36%) were called active. Another 18% or so got no clear call; they are omitted. Rule as the data show it: active = normalized growth mostly below about 0.91 (no sharp cut-off); inconclusive = no clear call, values can overlap the other calls; inactive = mostly above about 0.92. The list shows a part of the results.

Experiment: chemical genetic growth profiling, strain panel (AID 1159580);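 also: tested at 20 µM; growth read once vehicle control cultures reached saturation at 30 °C; 1 = growth at the plate median or of vehicle wells; lower values mean less growth of the strain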
Details: growth OD

Measured: normalized growth

NC(=O)NC1NC(=O)NC1=O (configuration not stated)
inactive: S. cerevisiae deletion strains, locus YJR075W, strain HOC1, stronger effect = lower value 1.01 | S. cerevisiae deletion strains, locus YKL009W, strain mrt4, stronger effect = lower value 0.989 | S. cerevisiae deletion strains, locus YKL068W, stronger effect = lower value 0.987 | S. cerevisiae deletion strains, locus YKL085W, strain MDH1 (second series), stronger effect = lower value 0.981 | S. cerevisiae deletion strains, locus YKL085W, strain MDH1, stronger effect = lower value 0.981 | S. cerevisiae deletion strains, locus YKL160W, strain elf1, stronger effect = lower value 0.979 | S. cerevisiae deletion strains, locus YKL190W, strain CNB1, stronger effect = lower value 0.997 | S. cerevisiae deletion strains, locus YKR001C, strain vps1, stronger effect = lower value 0.984 | S. cerevisiae deletion strains, locus YKR026C, strain gcn3, stronger effect = lower value 1 | S. cerevisiae deletion strains, locus YKR091W, strain srl3, stronger effect = lower value 1 | S. cerevisiae deletion strains, locus YLL001W, strain dnm1, stronger effect = lower value 1 | S. cerevisiae deletion strains, locus YLL026W, stronger effect = lower value 1.01 | S. cerevisiae deletion strains, locus YLL041C, strain sdh2, stronger effect = lower value 1 | S. cerevisiae deletion strains, locus YLR027C, strain aat2, stronger effect = lower value 1 | S. cerevisiae deletion strains, locus YLR039C, strain RIC1, stronger effect = lower value 1.03 | S. cerevisiae deletion strains, locus YLR058C, strain SHM2, stronger effect = lower value 0.99 | S. cerevisiae deletion strains, locus YLR102C, strain apc9, stronger effect = lower value 0.987 | S. cerevisiae deletion strains, locus YLR113W, strain HOG1, stronger effect = lower value 1.04 | S. cerevisiae deletion strains, locus YLR221C, strain rsa3, stronger effect = lower value 0.998 | S. cerevisiae deletion strains, locus YLR258W, strain gsy2, stronger effect = lower value 1 | S. cerevisiae deletion strains, locus YLR262C, strain YPT6 (second series), stronger effect = lower value 1.02 | S. cerevisiae deletion strains, locus YLR262C, strain YPT6, stronger effect = lower value 0.965 | S. cerevisiae deletion strains, locus YLR268W, strain sec22, stronger effect = lower value 0.917 | S. cerevisiae deletion strains, locus YLR320W, strain mms22, stronger effect = lower value 1 | S. cerevisiae deletion strains, locus YLR330W, strain CHS5, stronger effect = lower value 0.991 | S. cerevisiae deletion strains, locus YLR342W, strain FKS1 (second series), stronger effect = lower value 1.06 | S. cerevisiae deletion strains, locus YLR342W, strain FKS1, stronger effect = lower value 1 | S. cerevisiae deletion strains, locus YLR357W, strain rsc2, stronger effect = lower value 0.968 | S. cerevisiae deletion strains, locus YLR370C, strain arc18, stronger effect = lower value 1 | S. cerevisiae deletion strains, locus YLR371W, strain rom2, stronger effect = lower value 0.971 | S. cerevisiae deletion strains, locus YLR384C, strain iki3, stronger effect = lower value 1.01 | S. cerevisiae deletion strains, locus YLR418C, strain cdc73, stronger effect = lower value 0.965 | S. cerevisiae deletion strains, locus YML016C, strain PPZ1, stronger effect = lower value 0.987 | S. cerevisiae deletion strains, locus YML032C, strain rad52, stronger effect = lower value 0.981 | S. cerevisiae deletion strains, locus YML120C, strain ndi1, stronger effect = lower value 1.01 | S. cerevisiae deletion strains, locus YML124C, strain tub3, stronger effect = lower value 0.978 | S. cerevisiae deletion strains, locus YMR058W, strain fet3, stronger effect = lower value 1.01 | S. cerevisiae deletion strains, locus YMR078C, strain ctf18, stronger effect = lower value 0.976 | S. cerevisiae deletion strains, locus YMR125W, strain sto1, stronger effect = lower value 1 | S. cerevisiae deletion strains, locus YMR129W, stronger effect = lower value 1 | S. cerevisiae deletion strains, locus YMR205C, strain PFK2, stronger effect = lower value 0.982 | S. cerevisiae deletion strains, locus YMR223W, strain ubp8, stronger effect = lower value 1 | S. cerevisiae deletion strains, locus YMR231W, strain pep5, stronger effect = lower value 0.994 | S. cerevisiae deletion strains, locus YMR263W, strain SAP30, stronger effect = lower value 0.988 | S. cerevisiae deletion strains, locus YMR307W, strain GAS1, stronger effect = lower value 1.01 | S. cerevisiae deletion strains, locus YNL067W, strain RPL9B, stronger effect = lower value 0.982 | S. cerevisiae deletion strains, locus YNL071W, strain lat1, stronger effect = lower value 1.01 | S. cerevisiae deletion strains, locus YNL128W, strain TEP1, stronger effect = lower value 0.997 | S. cerevisiae deletion strains, locus YNL153C, strain GIM3, stronger effect = lower value 0.987 | S. cerevisiae deletion strains, locus YNL183C, strain NPR1, stronger effect = lower value 0.977 | S. cerevisiae deletion strains, locus YNL209W, strain ssb2, stronger effect = lower value 1 | S. cerevisiae deletion strains, locus YNL233W, strain BNI4, stronger effect = lower value 0.978 | S. cerevisiae deletion strains, locus YNL248C, strain rpa49, stronger effect = lower value 0.999 | S. cerevisiae deletion strains, locus YNL250W, strain rad50, stronger effect = lower value 0.981 | S. cerevisiae deletion strains, locus YNL271C, strain bni1, stronger effect = lower value 0.977 | S. cerevisiae deletion strains, locus YNL298W, strain CLA4, stronger effect = lower value 0.985 | S. cerevisiae deletion strains, locus YNL307C, strain MCK1, stronger effect = lower value 0.985 | S. cerevisiae deletion strains, locus YNL322C, strain KRE1 (second series), stronger effect = lower value 0.986 | S. cerevisiae deletion strains, locus YNL322C, strain KRE1, stronger effect = lower value 0.998 | S. cerevisiae deletion strains, locus YNR049C, strain mso1, stronger effect = lower value 1.01 | S. cerevisiae deletion strains, locus YNR052C, strain pop2, stronger effect = lower value 0.992 | S. cerevisiae deletion strains, locus YOL006C, strain TOP1, stronger effect = lower value 0.996 | S. cerevisiae deletion strains, locus YOL012C, strain htz1 0.886 | S. cerevisiae deletion strains, locus YOL147C, strain pex11, stronger effect = lower value 0.983 | S. cerevisiae deletion strains, locus YOR001W, strain rrp6, stronger effect = lower value 1 | S. cerevisiae deletion strains, locus YOR061W, strain CKA2, stronger effect = lower value 0.991 | S. cerevisiae deletion strains, locus YOR069W, strain VPS5, stronger effect = lower value 0.99 | S. cerevisiae deletion strains, locus YOR070C, strain gyp1, stronger effect = lower value 1 | S. cerevisiae deletion strains, locus YOR080W, strain dia2, stronger effect = lower value 0.993 | S. cerevisiae deletion strains, locus YOR083W, strain WHI5, stronger effect = lower value 0.992 | S. cerevisiae deletion strains, locus YOR106W, strain vam3, stronger effect = lower value 0.99 | S. cerevisiae deletion strains, locus YOR136W, strain idh2, stronger effect = lower value 0.993 | S. cerevisiae deletion strains, locus YOR144C, strain elg1, stronger effect = lower value 0.984 | S. cerevisiae deletion strains, locus YOR184W, strain ser1, stronger effect = lower value 0.967 | S. cerevisiae deletion strains, locus YOR231W, strain MKK1, stronger effect = lower value 1.03 | S. cerevisiae deletion strains, locus YOR265W, strain rbl2, stronger effect = lower value 1.03 | S. cerevisiae deletion strains, locus YOR270C, strain vph1, stronger effect = lower value 1.03 | S. cerevisiae deletion strains, locus YOR290C, strain snf2, stronger effect = lower value 1.03 | S. cerevisiae deletion strains, locus YOR316C, strain cot1, stronger effect = lower value 0.977 | S. cerevisiae deletion strains, locus YPL051W, strain arl3, stronger effect = lower value 1 | S. cerevisiae deletion strains, locus YPL055C, strain LGE1, stronger effect = lower value 1.01 | S. cerevisiae deletion strains, locus YPL078C, strain atp4, stronger effect = lower value 1 | S. cerevisiae deletion strains, locus YPL106C, strain sse1, stronger effect = lower value 0.977 | S. cerevisiae deletion strains, locus YPL240C, strain hsp82, stronger effect = lower value 1.01 | S. cerevisiae deletion strains, locus YPL241C, strain CIN2, stronger effect = lower value 0.992 | S. cerevisiae deletion strains, locus YPL256C, strain CLN2, stronger effect = lower value 1.03 | S. cerevisiae deletion strains, locus YPR119W, strain clb2, stronger effect = lower value 0.982 | S. cerevisiae deletion strains, locus YPR141C, strain kar3, stronger effect = lower value 0.98 | S. cerevisiae deletion strains, locus YPR163C, strain tif3, stronger effect = lower value 0.981 | S. cerevisiae deletion strains, locus YPR167C, strain met16, stronger effect = lower value 0.979 | S. cerevisiae deletion strains, strain wtn01, stronger effect = lower value 0.971 | S. cerevisiae strains, strain wild type, stronger effect = lower value 0.996
